From PubChem BioAssay (EPA / NIEHS)
Values joined by “and” are separate entries in the source; they are usually repeats but may differ in a detail not shown here. Equal values may be shown once. More than one record can exist for a structure, and the calls need not agree. Active and inactive are the calls of the source. The calls were made as follows: active = hit-call score of the fitted dose curve at least 0.9, where 1 is the maximum; inactive = score below 0.9.

What follows are molecules tested on Interleukin-1 alpha (IL1a), IL1A (gene 3552) (assay: BSK_LPS_IL1a: BioMAP Diversity Plus: LPS Assay for Interleukin-1 alpha (IL1a) Biomarker Activity (AID 2283080)). Conditions: primary human HUVEC with PBMC; actives raise or lower the signal.
Experimental: BSK_LPS is a cell-based, multiplexed-readout assay that uses umbilical vein endothelium and peripheral blood mononuclear cells, a human vascular primary cell co-culture, with measurements taken at 24 hours after chemical dosing in a 96-well plate.BSK_LPS_IL1a is an assay component measured in the BSK_LPS assay. It measures IL-a antibody related to regulation of gene expression using ELISA technology.Data from the assay component BSK_LPS_IL1a was analyzed into 1 assay endpoint. This assay endpoint, BSK_LPS_IL1a, was analyzed with bidirectional fitting relative to DMSO as the negative control and baseline of activity. Using a type of binding reporter, gain or loss-of-signal activity can be used to understand changes in the signaling as they relate to the gene IL1A. Furthermore, this assay endpoint can be referred to as a primary readout, because this assay has produced multiple assay endpoints where this one serves a signaling function. To generalize the intended target to other relatable targets, this assay endpoint is annotated to the cytokine intended target family, where the subfamily is interleukins.
The levels of cell surface (or secreted, indicated by the prefix "s") biomarker endpoints were measured by ELISA. Overt cytotoxicity to cells in confluent adherent cultures (all systems other than the BT system) was assessed by measuring total protein levels using sulforhodamine B (SRB) staining in parallel cultures at the time of biomarker measurements, indicated as SRB endpoints. For proliferation assays for adherent cell types, individual cell types are cultured at sub-confluence and relative cell numbers quantified by SRB staining at time points optimized for each system (48 h: 3C and CASM3C systems; 72 h: BT and HDF3CGF systems; 96 h: SAg system). SRB was performed by staining cells with 0.1% SRB after fixation with 10% TCA and reading wells at 560 nm.Viability and proliferation of PBMC (T cells) was quantified by Alamar Blue reduction for the SAg and BT systems. For PBMC viability (referred to as PBMC Cytotoxicity within the assay endpoint names), cells were plated (75,000/well in a 96-well plate) and then chemical samples added for 1 h before addition of activators, SEB and TSST-1 (20 ng/mL final concentration each). Cells were incubated for 90 h. Then, Alamar Blue (20 uL/well) (Invitrogen, Cat DAL1100) was added for 6 h, and the plates were read with a fluorescence microplate reader at 546/580 nm (excitation/emission). For PBMC proliferation, cells were plated and activated as above but incubated for only 16 h prior to addition of Alamar Blue. Plates were read after 6 h.

Row | SMILES | outcome | AC50
1 | O=c1c2ccccc2c(=O)c2c1cc(Cl)c1[nH]c3c([nH]c12)c(Cl)cc1c(=O)c2ccccc2c(=O)c13 | inactive | –
2 | O=C(O)CCCc1ccc(N(CCCl)CCCl)cc1 | – | 34.8 µM (active) and 20 µM (active)
3 | CCC(C)c1cc([N+](=O)[O-])cc([N+](=O)[O-])c1OC(=O)C=C(C)C (stereo not given) | – | 20 µM (active)
4 | O=P1(NCCCl)OCCCN1CCCl (stereo not given) | inactive | –
5 | N#CCCCCC#N | inactive | –
6 | Oc1ccc(C2(c3ccc(O)cc3)c3ccccc3-c3ccccc32)cc1 | inactive | 32.7 µM (active)
7 | Cc1ccc(OP(=O)(Oc2ccc(C)cc2)Oc2ccc(C)cc2)cc1 (tested in a mixture with another compound) | – | 4.74 µM (active)
8 | c1ccc(Nc2ccc3ccccc3c2)cc1 | inactive | –
9 | CC(C)(C)C(O)C(Oc1ccc(-c2ccccc2)cc1)n1cncn1 (stereo not given) | inactive | –
10 | O=C(CCl)c1ccccc1 | – | 3.72 µM (active)
11 | Oc1cc(Cl)ccc1Cl | inactive | –
12 | CC(C)CCCCCCCOP(=O)(Oc1ccccc1)Oc1ccccc1 | – | 27.3 µM (active)
13 | O=S(=O)(c1ccccc1)c1ccccc1 | inactive | –
14 | CCCC[N+](CCCC)(CCCC)CCCC | inactive | –
15 | CNC(=O)Oc1cc(C)c(SC)c(C)c1 | inactive | –
16 | O=C1C=CC(=O)C=C1 | inactive | 30.6 µM (active)
17 | O=c1[nH]c(Cl)c(Cl)cc1Cl | inactive | –
18 | Clc1ccc(-c2ccccc2)cc1 | inactive | –
19 | O=[N+]([O-])C=Cc1ccccc1 | – | 8.05 µM (active)

Row | SMILES | outcome | AC50
20 | O=C1C(Cl)=C(Cl)C(=O)C(Cl)=C1Cl | – | 14 µM (active)
21 | CC(C)COP(=O)(OCC(C)C)OCC(C)C | inactive | –
22 | C=CCN(CC=C)C(=O)C(Cl)Cl | inactive | –
23 | CCc1cc(C)cc(CC)c1-c1c(OC(=O)C(C)(C)C)n2n(c1=O)CCOCC2 | inactive | –
24 | CC(C)(c1cc(Cl)c(O)c(Cl)c1)c1cc(Cl)c(O)c(Cl)c1 | – | 31.5 µM (active)
25 | O=[N+]([O-])c1ccc(Cl)cc1 | inactive | –
26 | CC(=O)/C=C/c1ccccc1 | – | 20 µM (active)
27 | COc1ccc(CO)cc1 | inactive | –
28 | CCCOC(=O)c1ccccc1C(=O)OCCC | inactive | –
29 | COCC(=O)N(c1c(C)cccc1C)N1CCOC1=O | inactive | –
30 | Nc1ccc(-c2ccc(N)c(N)c2)cc1N | inactive | –
31 | CC1(C)[C@H](C(=O)O[C@H](C#N)c2cccc(Oc3ccccc3)c2)[C@@H]1C=C(Br)Br | inactive | –
32 | O=[N+]([O-])O | inactive | –
33 | CCCCCCCCCCCC#N | – | 32.4 µM (active)
34 | COC(C)(C)CCC[C@H](C)C/C=C/C(C)=C/C(=O)OC(C)C | – | 36.4 µM (active)
35 | CC(C)(C)C(=O)CCl | – | 33.9 µM (active)
36 | C=CC(=O)OCC(CC)CCCC (stereo not given) | inactive | –
37 | CC(C)CCCCCCCOC(=O)c1ccccc1C(=O)OCCCCCCCC(C)C | inactive | –
38 | [Cd+2].[Cl-].[Cl-] | inactive | –
